A short description of experiment [1]: ATG_TAL_CIS: Attagene CIS-FACTORIAL HepG2 Assay for human TAL Basal Promoter (AID 2282966; active = hit-call score of the fitted dose curve at least 0.9, where 1 is the maximum; inactive = score below 0.9;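 note: background control endpoint measuring basal TAL promoter reporter mRNA not a specific factor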). The settings on record: HepG2 Attagene cis-factorial TAL promoter reporter; actives raise or lower the signal. The essentials: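 HepG2 cells were transiently transfected with promoter-driven multiplexed reporter units and dosed for 24 h. Reporter mRNA was measured by RT-PCR with capillary electrophoresis fluorescence; bidirectional fits used DMSO as baseline, serving as a background control.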

Experiment [2] is described as follows: ATG_TGFb_CIS: Attagene CIS-FACTORIAL HepG2 Assay for human Transforming Growth Factor (TGF) (AID 2282967; active = hit-call score of the fitted dose curve at least 0.9, where 1 is the maximum; inactive = score below 0.9). The settings on record: HepG2 Attagene CIS TGFb reporter, mRNA transcription; actives raise or lower the signal. The essentials: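 HepG2 cells transiently transfected with cis-promoter-driven multiple reporter units measure endogenous TF activity; reporter mRNA quantified at 24 h by RT-PCR, FAM labeling, HpaI digestion and capillary electrophoresis. Bidirectional fit vs DMSO.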

The nature of experiment [3]: ATG_VDRE_CIS: Attagene CIS-FACTORIAL HepG2 Assay for human Vitamin D Receptor Element (VDRE) (AID 2282968; active = hit-call score of the fitted dose curve at least 0.9, where 1 is the maximum; inactive = score below 0.9). The settings on record: HepG2 VDRE cis-reporter transcription, actives raise or lower the signal. The essentials: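 RT-PCR/CE readout of reporter mRNA; HepG2, transient transfection, 24 h dosing; DMSO baseline; bidirectional analysis.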
The target of experiment [4] is Nuclear receptor subfamily 1 group I member 3 (Homo sapiens) (UniProt Q14994). Kind of experiment: ATG_CAR_TRANS: Attagene TRANS-FACTORIAL HepG2 Assay for human Constitutive Androstane Receptor (CAR) (AID 2282969).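 Note: activators raise reporter mRNA above DMSO so AC50 marks induction.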 The settings on record: HepG2 Attagene TRANS-FACTORIAL CAR reporter. The essentials:
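HepG2 cells transiently transfected with multiplexed GAL4-UAS reporter units expressing chimeric NR-Gal4 proteins; compound exposure 24 h. Reporter mRNA measured by RT-PCR, 6-FAM labelling, HpaI digestion and capillary electrophoresis; gain-of-signal fitted against DMSO baseline.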

Experiment [5] concerns the target Estrogen receptor (Homo sapiens) (UniProt P03372). The experiment in a line: ATG_ERa_TRANS: Attagene TRANS-FACTORIAL HepG2 Assay for human Estrogen Receptor alpha (ERa) (AID 2282970). As to conditions: HepG2 Attagene TRANS ERa GAL4 reporter, mRNA. The essentials:
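HepG2 cells transiently transfected with multiplexed GAL4-UAS reporter units; ERa activity read via exogenous chimeric NR-Gal4 protein. After 24 hour compound exposure, reporter mRNA measured by RT-PCR with 6-FAM labelling and capillary electrophoresis; gain-of-signal fitted relative to DMSO.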

Experiment [6] has as its target X-box-binding protein 1 (Homo sapiens) (UniProt P17861). Kind of experiment: ATG_Xbp1_CIS: Attagene CIS-FACTORIAL HepG2 Assay for human X-box Binding Protein 1 (XBP1) (AID 2282972; active = hit-call score of the fitted dose curve at least 0.9, where 1 is the maximum; inactive = score below 0.9). As to conditions: HepG2 XBP1 cis-element reporter, Attagene multiplex; actives raise or lower the signal. The essentials:
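HepG2 cells transiently transfected with multiple cis-element reporter units report endogenous TF activity; 24 h exposure, then reporter mRNA measured by RT-PCR, 6-FAM labelling, HpaI digestion and capillary electrophoresis. Bidirectional fitting versus DMSO.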

Experiment [7] can be described thus: ATG_M_19_TRANS: Attagene TRANS-FACTORIAL HepG2 Assay for M19 Transcription Factor (Internal Marker) (AID 2282974). As to conditions: HepG2 Attagene TRANS-FACTORIAL M19 internal marker reporter. The essentials:
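Cells: human HepG2, transiently transfected with multiplexed reporter transcription units. Exposure: 24 h. Detection: RT-PCR of reporter mRNA with capillary electrophoresis. Analysis: gain-of-signal vs DMSO.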

In experiment [8] the target is Glucocorticoid receptor (Homo sapiens) (UniProt P04150). Kind of experiment: ATG_GR_TRANS: Attagene TRANS-FACTORIAL HepG2 Assay for human Glucocorticoid Receptor (GR) (AID 2282978).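 Note: activators score as hits since higher reporter transcript over DMSO is fitted.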 As to conditions: HepG2 Attagene TRANS GR reporter, mRNA transcription. The essentials: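 In this trans-factorial format, exogenous NR-GAL4 chimeric proteins in transfected HepG2 cells regulate GAL4-UAS reporter transcription. After 24 h treatment, reporter mRNA induction relative to DMSO is read by RT-PCR and capillary electrophoresis.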

Experiment [9] addresses Oxysterols receptor LXR-alpha (Homo sapiens) (UniProt Q13133). The experiment in a line: ATG_LXRa_TRANS: Attagene TRANS-FACTORIAL HepG2 Assay for human Liver X Receptor alpha (LXRa) (AID 2282980). As to conditions: HepG2 Attagene TRANS reporter, LXRa transactivation. The essentials:
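HepG2 cells were transiently transfected with multiplexed reporter units driven by chimeric LXRa–GAL4 fusion proteins, then dosed for 24 h. Reporter mRNA was quantified by RT-PCR, fluorescent labelling and capillary electrophoresis; gain of signal fitted against DMSO baseline.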

Experiment [10] deals with Oxysterols receptor LXR-beta (Homo sapiens) (UniProt P55055). Kind of experiment: ATG_LXRb_TRANS: Attagene TRANS-FACTORIAL HepG2 Assay for human Liver X Receptor beta (LXRb) (AID 2282981). The settings on record: HepG2 Attagene TRANS GAL4-LXRb reporter, mRNA. The essentials: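 In this TRANS format, exogenous chimeric NR-Gal4 protein activity, not endogenous factors, drives reporter expression in transfected human HepG2 cells. Exposure lasted 24 h; reporter mRNA was read by fluorescent capillary electrophoresis.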

Experiment [11] deals with Hepatocyte nuclear factor 4-alpha (Homo sapiens) (UniProt P41235). Kind of experiment: ATG_HNF4a_TRANS: Attagene TRANS-FACTORIAL HepG2 Assay for human Hepatocyte Nuclear Factor 4 alpha (HNF4a) (AID 2282982). The settings on record: HepG2 HNF4a transactivation reporter, mRNA readout. The essentials:
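Cells used were human HepG2, transiently carrying GAL4-UAS reporter units read out against exogenous NR-GAL4 chimeras. Reporter transcript levels after 24 h dosing were quantified by fluorescent RT-PCR and capillary electrophoresis.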

Experiment [12] is described as follows: ATG_M_06_TRANS: Attagene TRANS-FACTORIAL HepG2 Assay for M06 Transcription Factor (Internal Marker) (AID 2282983). As to conditions: HepG2 Attagene TRANS M06 internal marker reporter. The essentials:
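HepG2 cells transiently transfected with multiplexed GAL4-UAS reporter transcription units; after 24 h compound exposure, reporter mRNA measured by RT-PCR, FAM-labelled primer extension, HpaI digestion and capillary electrophoresis. Gain-of-signal fitted versus DMSO baseline; background control readout.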

Experiment [13] can be described thus: ATG_M_32_TRANS: Attagene TRANS-FACTORIAL HepG2 Assay for M32 Transcription Factor (Internal Marker) (AID 2282984). The settings on record: HepG2 Attagene TRANS M32 internal marker reporter. The essentials:
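Human hepatoma HepG2, transient MRTU transfection, 24 h treatment. RNA → RT-PCR → fluorescent primer extension → HpaI digest (2 h, 37 C) → CE. Positive-direction fit vs DMSO.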

Experiment [14] concerns the target Nuclear receptor subfamily 4 group A member 2 (Homo sapiens) (UniProt P43354). The experiment in a line: ATG_NURR1_TRANS: Attagene TRANS-FACTORIAL HepG2 Assay for human Nuclear Receptor Related Protein 1 (NURR1) (AID 2282985). The settings on record: HepG2 Attagene TRANS reporter, mRNA readout. The essentials:
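After 24 h chemical dosing, total RNA from transiently transfected HepG2 cells was reverse-transcribed and reporter cDNA PCR-amplified, FAM-labelled and analysed by capillary electrophoresis. Activity fitted in positive direction, DMSO as negative control.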

For experiment [15], the target named is Transcriptional activator Myb (Homo sapiens) (UniProt P10242). The experiment in a line: ATG_Myb_CIS: Attagene CIS-FACTORIAL HepG2 Assay for human Myeloblastosis (Myb) Proto-Oncogene Transcription Factor (AID 2282986; active = hit-call score of the fitted dose curve at least 0.9, where 1 is the maximum; inactive = score below 0.9). As to conditions: HepG2 Attagene CIS-FACTORIAL Myb reporter transcription; actives raise or lower the signal. The essentials:
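Steps: transfect HepG2 with cis-regulated reporter units; dose with chemical for 24 h; isolate RNA, reverse-transcribe, PCR-amplify and FAM-label reporter sequences; digest with HpaI; resolve by capillary electrophoresis. Activity fitted in both directions relative to DMSO.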

Experiment [16] addresses Nuclear respiratory factor 1 (Homo sapiens) (UniProt Q16656). The experiment in a line: ATG_NRF1_CIS: Attagene CIS-FACTORIAL HepG2 Assay for human Nuclear Respiratory Factor 1 (NRF1) Orphan Gene (AID 2282987; active = hit-call score of the fitted dose curve at least 0.9, where 1 is the maximum; inactive = score below 0.9). The settings on record: HepG2 NRF1 cis-element reporter, Attagene multiplex; actives raise or lower the signal. The essentials:
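Fluorescence intensity of labelled reporter cDNA fragments, resolved by capillary electrophoresis, served as readout for NRF1 cis-element activity. Transiently transfected HepG2 cells were dosed for 24 hours; activity in either direction was fitted against DMSO negative control.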

A short description of experiment [17]: ATG_GAL4_TRANS: Attagene TRANS-FACTORIAL HepG2 Assay for GAL4 (Internal Marker) (AID 2282976). As to conditions: HepG2 Attagene TRANS GAL4 internal marker reporter. The essentials: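 HepG2 cells transiently transfected with multiplexed GAL4-UAS reporter constructs were dosed for 24 h. Reporter mRNA was measured by RT-PCR, 6-FAM primer extension, HpaI digestion and capillary electrophoresis, and gain of signal was fitted relative to DMSO.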

The target in experiment [18] is Bile acid receptor (Homo sapiens) (UniProt Q96RI1). The experiment in a line: ATG_FXR_TRANS: Attagene TRANS-FACTORIAL HepG2 Assay for Farnesoid X Receptor (FXR) (AID 2282979).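 Note: hits raise reporter mRNA above DMSO so AC50 marks FXR activation.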 As to conditions: HepG2 Attagene TRANS FXR-GAL4 reporter transcription. The essentials: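 HepG2 cells transiently transfected with reporter constructs in which a chimeric FXR-GAL4 protein drives a GAL4-UAS reporter; 24 h compound exposure. Reporter mRNA measured by RT-PCR, FAM labelling, HpaI digestion and capillary electrophoresis; gain-of-signal versus DMSO.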

The structures appear in SMILES notation. Inconclusive results are not listed. Active and inactive are the calls of the source. Rule for the calls, unless noted: active = hit-call score of the fitted dose curve at least 0.9, where 1 is the maximum; inconclusive = response in the unintended direction; inactive = score below 0.9.

Sequence of Glucocorticoid receptor (Homo sapiens) (P04150 whole entry, looked up, the tested form may be a part): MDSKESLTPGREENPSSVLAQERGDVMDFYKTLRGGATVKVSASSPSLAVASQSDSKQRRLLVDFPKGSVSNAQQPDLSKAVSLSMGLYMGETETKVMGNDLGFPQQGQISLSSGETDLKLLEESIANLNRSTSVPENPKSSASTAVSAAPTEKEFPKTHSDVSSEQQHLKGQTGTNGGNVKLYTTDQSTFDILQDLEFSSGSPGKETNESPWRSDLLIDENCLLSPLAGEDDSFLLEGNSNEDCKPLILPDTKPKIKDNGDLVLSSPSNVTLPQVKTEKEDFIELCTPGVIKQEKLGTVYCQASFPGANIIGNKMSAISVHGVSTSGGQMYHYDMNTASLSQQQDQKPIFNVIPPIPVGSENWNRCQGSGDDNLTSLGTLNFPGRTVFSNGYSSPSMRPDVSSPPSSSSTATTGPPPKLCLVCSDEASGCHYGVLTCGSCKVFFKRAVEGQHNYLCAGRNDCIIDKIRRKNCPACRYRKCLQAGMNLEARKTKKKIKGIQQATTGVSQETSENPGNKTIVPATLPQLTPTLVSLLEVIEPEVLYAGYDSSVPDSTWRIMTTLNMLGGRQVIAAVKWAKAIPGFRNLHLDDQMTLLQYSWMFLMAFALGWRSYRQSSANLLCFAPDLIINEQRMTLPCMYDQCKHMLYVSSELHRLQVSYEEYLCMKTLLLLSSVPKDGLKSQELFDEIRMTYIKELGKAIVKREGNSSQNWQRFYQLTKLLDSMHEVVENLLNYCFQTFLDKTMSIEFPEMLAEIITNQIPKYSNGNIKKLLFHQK
Sequence of Nuclear respiratory factor 1 (Homo sapiens) (Q16656 whole entry, looked up, the tested form may be a part): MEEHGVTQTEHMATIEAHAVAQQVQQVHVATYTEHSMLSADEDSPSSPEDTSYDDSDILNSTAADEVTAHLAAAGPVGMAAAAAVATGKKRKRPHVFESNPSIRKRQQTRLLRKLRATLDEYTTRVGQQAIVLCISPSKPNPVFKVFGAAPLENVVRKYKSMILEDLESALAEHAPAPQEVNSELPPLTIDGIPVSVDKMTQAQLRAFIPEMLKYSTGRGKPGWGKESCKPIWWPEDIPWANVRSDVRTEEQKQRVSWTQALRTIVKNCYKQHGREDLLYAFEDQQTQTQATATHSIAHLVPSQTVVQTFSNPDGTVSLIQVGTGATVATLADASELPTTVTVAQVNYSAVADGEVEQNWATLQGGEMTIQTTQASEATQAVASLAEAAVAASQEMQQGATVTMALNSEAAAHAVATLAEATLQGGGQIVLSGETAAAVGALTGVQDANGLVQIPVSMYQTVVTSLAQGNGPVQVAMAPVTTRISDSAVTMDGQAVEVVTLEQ
Sequence of X-box-binding protein 1 (Homo sapiens) (P17861 whole entry, looked up): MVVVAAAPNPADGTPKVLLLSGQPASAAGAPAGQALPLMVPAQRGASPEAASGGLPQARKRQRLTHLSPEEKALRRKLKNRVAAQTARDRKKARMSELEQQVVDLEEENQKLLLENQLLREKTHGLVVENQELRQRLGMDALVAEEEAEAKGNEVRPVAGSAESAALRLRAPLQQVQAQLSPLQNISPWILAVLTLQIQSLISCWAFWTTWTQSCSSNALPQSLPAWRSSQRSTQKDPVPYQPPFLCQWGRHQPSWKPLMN
Sequence of Transcriptional activator Myb (Homo sapiens) (P10242 whole entry, looked up): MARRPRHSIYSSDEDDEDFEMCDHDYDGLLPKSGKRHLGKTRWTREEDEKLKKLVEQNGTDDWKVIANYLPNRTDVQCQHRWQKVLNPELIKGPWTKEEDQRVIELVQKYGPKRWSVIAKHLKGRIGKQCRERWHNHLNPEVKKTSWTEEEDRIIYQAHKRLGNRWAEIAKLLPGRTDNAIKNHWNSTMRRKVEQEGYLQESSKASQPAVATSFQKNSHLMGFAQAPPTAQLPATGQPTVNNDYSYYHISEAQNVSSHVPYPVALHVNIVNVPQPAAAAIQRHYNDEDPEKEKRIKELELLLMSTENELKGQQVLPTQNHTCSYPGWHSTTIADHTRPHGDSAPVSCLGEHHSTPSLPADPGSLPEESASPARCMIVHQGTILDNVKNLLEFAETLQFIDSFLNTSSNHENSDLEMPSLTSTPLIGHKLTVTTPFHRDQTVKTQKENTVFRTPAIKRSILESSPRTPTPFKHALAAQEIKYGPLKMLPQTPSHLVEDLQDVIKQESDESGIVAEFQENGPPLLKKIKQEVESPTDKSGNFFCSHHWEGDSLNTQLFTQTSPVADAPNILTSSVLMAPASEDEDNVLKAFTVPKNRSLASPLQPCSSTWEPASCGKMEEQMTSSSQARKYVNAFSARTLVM
Sequence of Estrogen receptor (Homo sapiens) (P03372 whole entry, looked up, the tested form may be a part): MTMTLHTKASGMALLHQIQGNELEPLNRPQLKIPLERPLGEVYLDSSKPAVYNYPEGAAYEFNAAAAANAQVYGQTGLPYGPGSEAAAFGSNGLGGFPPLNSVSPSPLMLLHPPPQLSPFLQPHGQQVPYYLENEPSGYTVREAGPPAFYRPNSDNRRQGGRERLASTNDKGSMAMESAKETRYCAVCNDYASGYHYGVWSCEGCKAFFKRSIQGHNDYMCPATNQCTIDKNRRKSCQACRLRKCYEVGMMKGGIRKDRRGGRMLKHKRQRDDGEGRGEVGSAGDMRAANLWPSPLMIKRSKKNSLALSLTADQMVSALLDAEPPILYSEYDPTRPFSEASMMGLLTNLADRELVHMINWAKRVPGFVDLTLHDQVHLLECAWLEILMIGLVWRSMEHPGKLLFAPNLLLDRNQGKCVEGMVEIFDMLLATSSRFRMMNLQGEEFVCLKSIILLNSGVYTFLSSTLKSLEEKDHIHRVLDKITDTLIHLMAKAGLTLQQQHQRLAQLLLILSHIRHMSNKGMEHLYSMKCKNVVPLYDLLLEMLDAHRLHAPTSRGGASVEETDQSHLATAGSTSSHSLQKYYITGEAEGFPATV
Sequence of Oxysterols receptor LXR-alpha (Homo sapiens) (Q13133 whole entry, looked up, the tested form may be a part): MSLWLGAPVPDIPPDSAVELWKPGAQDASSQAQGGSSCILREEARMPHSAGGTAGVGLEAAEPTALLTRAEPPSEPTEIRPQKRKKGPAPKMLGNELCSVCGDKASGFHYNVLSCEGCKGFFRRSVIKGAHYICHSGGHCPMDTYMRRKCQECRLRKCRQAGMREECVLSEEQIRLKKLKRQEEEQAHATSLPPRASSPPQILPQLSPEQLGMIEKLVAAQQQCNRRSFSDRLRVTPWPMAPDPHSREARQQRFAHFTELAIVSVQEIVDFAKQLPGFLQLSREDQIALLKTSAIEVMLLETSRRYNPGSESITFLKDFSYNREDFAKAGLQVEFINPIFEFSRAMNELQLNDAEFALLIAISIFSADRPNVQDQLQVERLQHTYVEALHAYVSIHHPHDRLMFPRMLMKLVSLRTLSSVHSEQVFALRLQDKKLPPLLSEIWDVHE
Sequence of Nuclear receptor subfamily 1 group I member 3 (Homo sapiens) (Q14994 whole entry, looked up, the tested form may be a part): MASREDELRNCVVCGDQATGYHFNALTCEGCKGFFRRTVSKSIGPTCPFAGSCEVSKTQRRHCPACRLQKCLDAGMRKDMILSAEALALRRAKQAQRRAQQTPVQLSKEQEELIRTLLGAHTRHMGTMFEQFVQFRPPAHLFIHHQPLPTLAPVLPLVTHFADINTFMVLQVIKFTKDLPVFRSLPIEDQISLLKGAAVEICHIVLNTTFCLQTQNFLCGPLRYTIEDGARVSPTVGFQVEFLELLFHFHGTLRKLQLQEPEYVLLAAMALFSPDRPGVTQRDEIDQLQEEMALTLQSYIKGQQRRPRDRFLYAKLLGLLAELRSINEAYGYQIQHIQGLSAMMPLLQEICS
Sequence of Hepatocyte nuclear factor 4-alpha (Homo sapiens) (P41235 whole entry, looked up, the tested form may be a part): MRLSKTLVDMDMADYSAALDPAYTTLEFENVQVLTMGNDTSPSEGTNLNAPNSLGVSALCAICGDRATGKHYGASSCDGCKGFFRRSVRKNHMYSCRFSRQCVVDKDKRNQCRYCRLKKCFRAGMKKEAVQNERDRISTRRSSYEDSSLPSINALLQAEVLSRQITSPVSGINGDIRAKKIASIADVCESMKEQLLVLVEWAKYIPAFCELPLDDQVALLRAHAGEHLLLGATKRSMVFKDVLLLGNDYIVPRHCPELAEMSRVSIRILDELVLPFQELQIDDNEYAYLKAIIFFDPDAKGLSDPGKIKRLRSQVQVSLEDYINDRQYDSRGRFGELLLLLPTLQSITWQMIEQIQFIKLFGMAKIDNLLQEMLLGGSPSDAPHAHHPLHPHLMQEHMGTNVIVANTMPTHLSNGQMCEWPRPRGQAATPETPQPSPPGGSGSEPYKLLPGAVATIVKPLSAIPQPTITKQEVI
Sequence of Nuclear receptor subfamily 4 group A member 2 (Homo sapiens) (P43354 whole entry, looked up): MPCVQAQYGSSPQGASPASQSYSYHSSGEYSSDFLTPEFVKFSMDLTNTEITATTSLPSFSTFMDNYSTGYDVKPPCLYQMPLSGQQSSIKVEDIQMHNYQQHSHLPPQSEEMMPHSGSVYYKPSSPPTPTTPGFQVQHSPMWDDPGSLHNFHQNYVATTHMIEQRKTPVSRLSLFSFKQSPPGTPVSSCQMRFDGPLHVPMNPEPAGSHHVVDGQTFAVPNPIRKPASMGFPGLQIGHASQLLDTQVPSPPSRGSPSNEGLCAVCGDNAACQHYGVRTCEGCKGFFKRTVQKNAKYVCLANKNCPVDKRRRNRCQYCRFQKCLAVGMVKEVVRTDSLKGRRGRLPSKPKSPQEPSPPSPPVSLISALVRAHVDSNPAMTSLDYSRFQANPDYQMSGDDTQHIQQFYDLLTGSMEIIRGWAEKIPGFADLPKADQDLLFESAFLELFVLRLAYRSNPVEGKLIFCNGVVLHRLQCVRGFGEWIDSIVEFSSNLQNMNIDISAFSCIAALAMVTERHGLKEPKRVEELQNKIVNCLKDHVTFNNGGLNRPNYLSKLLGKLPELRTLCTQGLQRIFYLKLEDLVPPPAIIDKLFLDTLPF

On to `Cc1ccc(N=Nc2c(O)ccc3ccccc23)c(C)c1`, for which the compound was called inactive in experiment [1], in [2], in [4], in experiment [6], in experiment [7] and in [8]. For the same compound, the outcome in experiment [9], in [10], in [11], in experiment [12], in [13] and in experiment [14] was inactive. Further, the compound was called inactive in [15] and in [16]. The AC50 in experiment [3] is 2.55 µM (active); in experiment [5] it was 6.5 µM (active).

Turning to `COc1cccc(O)c1`, the result in experiment [1], in [2], in experiment [3], in experiment [4], in experiment [5] and in experiment [7] was inactive. For the same compound, the outcome in experiment [17], in experiment [9], in [12], in [13], in experiment [15] and in [16] was inactive.

Regarding `OCC(F)(F)C(F)(F)C(F)(F)C(F)(F)C(F)(F)C(F)(F)C(F)(F)C(F)(F)C(F)(F)C(F)(F)C(F)(F)F`, the result in experiment [1], in [2], in experiment [3], in experiment [4], in experiment [6] and in experiment [8] was inactive. Moreover, the compound was called inactive in experiment [18], in experiment [11], in experiment [12], in experiment [13], in [15] and in experiment [16]. In addition, in [5], the AC50 was 62.3 µM (active).

With `CCN(CCC#N)c1ccccc1`, the outcome in [1], in experiment [2], in experiment [3], in experiment [4], in experiment [5] and in experiment [6] was inactive. Also, the call in experiment [7], in experiment [17], in experiment [8], in experiment [18], in [9] and in [12] was inactive. For the same compound, the compound was classed as inactive in experiment [13], in experiment [14], in experiment [15] and in experiment [16].

As a reminder, the AC50 is the concentration giving half of the maximal activity seen.

Source of the values: PubChem BioAssay (EPA / NIEHS).
